D2 antag = HTS Assay for Allosteric Antagonists of the Human D2 Dopamine Receptor: Primary Screen for Antagonists; HEK293 TREx D2 cells, calcium flux, dopamine EC80; D(2) dopamine receptor (Homo sapiens), P14416; 340,000 compounds, 2% hits; AID 485344, 2010; inhibition, % at 10 µM; in the data active = inhibition above about 30%; inactive = below that, where a call was filed; note: 0% is about no effect
Target sequence (P14416 whole entry, looked up): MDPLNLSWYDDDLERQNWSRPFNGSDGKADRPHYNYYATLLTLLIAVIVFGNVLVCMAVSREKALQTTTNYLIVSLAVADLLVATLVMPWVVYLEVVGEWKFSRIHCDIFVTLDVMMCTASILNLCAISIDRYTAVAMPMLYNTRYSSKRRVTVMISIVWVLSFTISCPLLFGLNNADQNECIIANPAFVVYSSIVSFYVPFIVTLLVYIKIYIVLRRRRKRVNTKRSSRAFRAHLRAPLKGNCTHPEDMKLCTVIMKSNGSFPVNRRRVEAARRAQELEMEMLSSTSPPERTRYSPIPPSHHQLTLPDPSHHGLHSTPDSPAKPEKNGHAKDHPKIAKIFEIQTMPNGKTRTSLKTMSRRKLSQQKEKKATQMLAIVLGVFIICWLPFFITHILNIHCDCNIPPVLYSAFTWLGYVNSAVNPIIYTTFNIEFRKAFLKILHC
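Measurement of antagonist activity uses fluorescent calcium dye in inducible HEK293 T-REx D2 cells: 10 s baseline, compound addition with 180 s read, EC80 dopamine addition with a further 180 s read.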
D2 ag-1 = HTS Assay for Allosteric Agonists of the Human D2 Dopamine Receptor: Primary Screen for Agonists | activation, % at 2 µM | HEK293 T-REx D2 cells, calcium flux agonist mode | D(2) dopamine receptor (Homo sapiens), P14416 | 340,000 compounds, 0.53% hits;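 active = activation over 3 SD above normal in the single-dose calcium agonist read, cut at about 30% in these data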; note: 0% is about no effect
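Tetracycline-induced HEK293 Trex cells with D2 receptor force-coupled to calcium signaling, plated overnight at 30 C and loaded with no-wash calcium dye. Calcium flux read kinetically for 180 s after compound addition; responses flag agonists.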
D2 PAM-1 = HTS Assay for Positive Allosteric Modulators of the Human D2 Dopamine Receptor: Primary Screen for Potentiators; AID 485347, 2010; D(2) dopamine receptor (Homo sapiens), P14416; HEK293 T-REx D2, calcium flux, EC20 dopamine potentiation; potentiation, % at 10 µM; 340,000 compounds, 0.34% hits;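 active = potentiation over 3 SD above the plate norm, cut at about 30% in these data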; note: 0% is about no effect
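Potentiation of an EC20 dopamine calcium response is measured in a force-coupled, tetracycline-inducible Hek293 Trex D2 line. Compound-only kinetic reads over 180 s flag agonists before dopamine addition.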
D2 PAM-2 = Beta-Arrestin HTS for Positive Allosteric Modulators of the Human D2 Dopamine Receptor: Potentiators; D(2) dopamine receptor (Homo sapiens), P14416; DiscoveRx D2 beta-arrestin cells, luminescence, 90 min; 100% = 57 uM dopamine signal; potentiation, % (test concentration not listed); 360,000 compounds, 0.23% hits; AID 624464, 2012; in the data active = potentiation above about 50%
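D2 cells co-treated with compound plus 50 nM dopamine (EC20) for 90 min at 37 deg C to detect potentiation. Beta-arrestin recruitment was read as enzyme-fragment luminescence after 1 h at ambient temperature. Full response was set by 57 uM dopamine.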
D2 ag-2 = Beta-Arrestin HTS for Positive Allosteric Modulators of the Human D2 Dopamine Receptor: Agonists. DiscoveRx PathHunter D2 beta-arrestin, luminescence, 90 min; 100% = 57 uM dopamine signal. AID 624465, 2012. activation, % (no concentration beside the values). D(2) dopamine receptor (Homo sapiens), P14416. 360,000 compounds, 0.084% hits; in the data active = activation above about 40%
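Agonist mode: compounds alone added to overnight-plated D2 PathHunter cells for 90 min at 37 C, with 57 uM final dopamine (EC100) defining full response. Beta-arrestin recruitment detected by chemiluminescent reagent, read after 1 h at ambient temperature.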
Active calls of the source: *; · = not tested or not shown. Only some compounds are listed: those with a hit (about 2.4% of all), similar ones and a draw of the others.

SMILES	D2 antag	D2 ag-1	D2 PAM-1	D2 PAM-2	D2 ag-2
CSCCC(NC(=O)c1ccccc1)C(=O)NC1CC1 (stereo not drawn)	11	0	-1	-16	-3
CCCS(=O)(=O)NC(=O)C1(C)CCCN(C(=O)c2cc(F)ccc2C)C1 (stereo not drawn)	·	·	·	0	-6
CCSc1nnc(NC(=O)c2c(-c3ccccc3Cl)noc2C)s1	109*	1	15	23	-3
O=C(N/N=C/c1c(F)cccc1Cl)c1ccc(Cn2cc(Br)cn2)o1	-7	-3	-7	-11	-4
O=C(Nc1nc2ccccc2n1CCN1CCCCC1)C1CCCCC1	42*	-1	-19	-10	-1
CN(C)/C=N/c1cc(=O)[nH]c(=O)n1CC1CC1	-9	1	-1	-7	-1
CCOc1cc(C(=O)N2CC(=O)Nc3ccc(C)cc3C2c2ccccc2)cc(OCC)c1OCC (stereo not drawn)	·	1	5	·	·
COc1ccc([N+](=O)[O-])cc1NC(=O)C(C)N1CCCC1 (stereo not drawn)	31*	0	-11	-24	-6
Cc1oc2cc3oc(=O)c(CCC(=O)NCCCN4CCOCC4)c(C)c3cc2c1C	-8	1	-1	-21	-4
CCCc1nc2ccc(NC(=O)NCCC(=O)OCC)cc2c(=O)n1Cc1cccc(Cl)c1	-16	0	4	3	0
Cc1csc(SCC(=O)Nc2cccc3nsnc23)n1	33*	1	4	-4	0
COc1ccc(CNC(=O)C2CCN(S(=O)(=O)c3ccc(F)cc3)CC2)cc1	·	-2	-20	·	·
COc1ccccc1N(CC(O)Cn1c(C)nc2ccccc21)S(=O)(=O)c1ccccc1 (stereo not drawn)	-11	1	11	5	1
COC(=O)c1cc(C(=O)Nc2ccc(S(=O)(=O)NC(C)(C)C)cc2)cc([N+](=O)[O-])c1	-13	2	-2	7	5
Cc1ccc(C)c2[nH]c(=O)c(CN(CC3CCCO3)C(=S)NCc3ccco3)cc12 (stereo not drawn)	6	-1	2	1	1
CCc1ccc2c(c1)NC(=O)C2(C)Cc1ccccc1OC (stereo not drawn)	·	·	·	-1	11
CC(C)C(=O)NC(C)C(c1cccs1)N1CCN(c2ccccc2)CC1 (stereo not drawn)	-10	1	17	-13	1
Cc1cccc(C)c1N1C(=O)c2cccc([N+](=O)[O-])c2C1=O	12	0	12	83*	5
CN(C)CCCn1c(SCC(=O)Nc2sc3c(c2C#N)CCCC3)nnc1-c1ccncc1	39*	0	-4	-15	0
O=c1cc(-c2c(F)c(F)c(F)c(F)c2F)oc2ccccc12	-9	0	18	-18	-3
Cc1cc(NC(=O)CSc2nnc(-c3cccnc3)n2Cc2ccccc2)no1	-31	0	-5	-33	-2
NS(=O)(=O)c1ccc(CNC(=O)CCSCCC(=O)NCc2ccc(S(N)(=O)=O)cc2)cc1	33*	-2	0	-7	-2
COc1ccccc1N1CCN(C(=O)CCc2c[nH]c3ccccc23)CC1	45*	0	5	-1	-5
O=C(O)CCC(=O)NNC(=O)CCC(=O)Nc1ccccc1	40*	0	-5	-3	-1
Cc1ccc(NC(=O)[C@H](NC(=O)[C@@H]2Cc3ccccc3CN2)c2ccccc2)cc1	-6	1	-24	-33	0
SMILES	D2 antag	D2 ag-1	D2 PAM-1	D2 PAM-2	D2 ag-2
O=C(CSc1n[nH]c(-c2ccc(S(=O)(=O)N3CCCCC3)cc2)n1)Nc1nccs1	39*	1	0	-2	0
CCCNC(=O)COC(=O)/C=C/c1ccc(C)o1	30*	2	-3	-6	-3
O=C(NC(CO)C(O)c1ccc([N+](=O)[O-])cc1)C(Cl)Cl (stereo not drawn)	52*	2	-16	-5	4
CC(=O)N1CCc2cc(S(=O)(=O)NC(C(=O)Nc3ccc(C)cc3C)C(C)C)ccc21 (stereo not drawn)	·	-1	-5	·	·
CCOC(=O)c1cccc(NC(=O)CCn2c(=O)oc3ccccc32)c1	32*	-2	-14	-6	-1
Cc1c(C(Nc2ccccn2)c2ccc(Cl)cc2)c(=O)n(-c2ccccc2)n1C (stereo not drawn)	0	0	26	7	1
C/C(=N\Nc1ccc(S(=O)(=O)Nc2ccccc2)cc1[N+](=O)[O-])c1ccncc1	·	·	21	·	·
CCCCN1C(=O)c2ccc(C(=O)Nc3ccccc3N3CCOCC3)cc2C1=O	44*	3	7	-28	-6
Cc1ccccc1C(=O)NCCNC(=O)c1ccccn1	-3	3	0	-8	-5
NC(=O)C1(Nc2ccc(C(=O)O)cc2)CCCC1	·	·	·	-14	-1
Cc1nc2nc(CNC(=O)c3cccc(F)c3)nn2c(C)c1CCC(=O)Nc1cccc(Cl)c1	·	-1	11	·	·
N#Cc1ccncc1S(=O)c1ccc(Cl)cc1 (stereo not drawn)	7	0	-6	-8	-1
CC1CCCCC1NC(=O)C1CCN(c2c3c(nc4ncnn24)CCC3)CC1 (stereo not drawn)	34*	-2	-2	0	-4
Cc1ccccc1CSc1ncc(Cl)c(C(=O)Nc2nc3ccc(F)cc3s2)n1	·	1	-1	·	·
CC1CN(C)C(C)CC1OC(=O)C(c1ccccc1)c1ccccc1 (stereo not drawn)	·	·	·	-17	-5
O=C(Nc1ccccc1N1CCN(c2ccccc2)CC1)C12CC3CC(CC(C3)C1)C2	1	0	32*	7	1
CCOc1ccc(NC(=O)Cn2c(=O)n(-c3ccc(C)cc3)c(=O)c3cc(OC)c(OC)cc32)cc1	·	0	13	·	·
N#CCCN1CCN(Cc2cc(-c3ccccc3)ccc2O)CC1	65*	0	-30	-10	-1
O=C(Nc1nnc(S(=O)(=O)N2CCCc3ccccc32)s1)c1ccc(Cl)cc1	·	-1	-6	·	·
COc1cc(/C=N/NC(=O)CCC(=O)Nc2ccc(Br)cc2)ccc1O	32*	0	-11	-10	1
CC1CCC(NC(=O)c2ccc(-n3cncn3)c([N+](=O)[O-])c2)CC1 (stereo not drawn)	36*	1	-7	27	-4
Cc1cccc(-c2noc(-c3ccc(NCc4ccccc4)c([N+](=O)[O-])c3)n2)c1	·	-1	4	·	·
CN(CC(=O)Nc1ccc(OC(F)(F)F)cc1)C(=O)/C=C/c1cc2c(cc1[N+](=O)[O-])OCO2	80*	0	-22	-5	-3
COc1ccccc1CN1C[C@@H]2C[C@@H](c3ccc(C)c(C)c3)N3CCC[C@@]23C1=O	35*	0	-2	-6	-3
CCOc1ccc(-c2nnc(SCC(=O)Nc3cccc(C#N)c3)o2)cc1	·	·	7	·	·
